Test results taken from PubChem BioAssay AID1159580 (chemical genetic matrix, 2015).
In all, about 5,500 compounds went through this assay and about 2,000 (36%) were called active. Another 18% or so got no clear call; they are omitted. Rule as the data show it: active = normalized growth mostly below about 0.91 (no sharp cut-off); inconclusive = no clear call, values can overlap the other calls; inactive = mostly above about 0.92. The list shows a part of the results.

Assay: chemical genetic growth profiling, strain panel (AID 1159580);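 also: tested at 20 µM; growth read once vehicle control cultures reached saturation at 30 °C; 1 = growth at the plate median or of vehicle wells; lower values mean less growth of the strain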
Settings: growth OD

Measured: normalized growth

CCCCCCCCCCCCCC(=O)OC1C(C)C2(O)C(C=C(CO)CC3(O)C(=O)C(C)=CC32)C2C(C)(C)C12OC(C)=O (centres undefined)
inactive: S. cerevisiae deletion strains, locus YJR043C, strain POL32, active compounds read low 1.03 | S. cerevisiae deletion strains, locus YJR075W, strain HOC1, active compounds read low 1 | S. cerevisiae deletion strains, locus YKL009W, strain mrt4, active compounds read low 0.973 | S. cerevisiae deletion strains, locus YKL068W, active compounds read low 1.01 | S. cerevisiae deletion strains, locus YKL085W, strain MDH1 (second series), active compounds read low 0.966 | S. cerevisiae deletion strains, locus YKL085W, strain MDH1, active compounds read low 0.966 | S. cerevisiae deletion strains, locus YKL160W, strain elf1, active compounds read low 1 | S. cerevisiae deletion strains, locus YKL190W, strain CNB1, active compounds read low 1.02 | S. cerevisiae deletion strains, locus YKR001C, strain vps1, active compounds read low 0.981 | S. cerevisiae deletion strains, locus YKR026C, strain gcn3, active compounds read low 0.964 | S. cerevisiae deletion strains, locus YKR091W, strain srl3, active compounds read low 0.979 | S. cerevisiae deletion strains, locus YLL001W, strain dnm1, active compounds read low 0.991 | S. cerevisiae deletion strains, locus YLL026W, active compounds read low 0.988 | S. cerevisiae deletion strains, locus YLL041C, strain sdh2, active compounds read low 0.984 | S. cerevisiae deletion strains, locus YLR027C, strain aat2, active compounds read low 0.992 | S. cerevisiae deletion strains, locus YLR039C, strain RIC1, active compounds read low 1.06 | S. cerevisiae deletion strains, locus YLR058C, strain SHM2, active compounds read low 0.996 | S. cerevisiae deletion strains, locus YLR102C, strain apc9, active compounds read low 0.998 | S. cerevisiae deletion strains, locus YLR221C, strain rsa3, active compounds read low 0.972 | S. cerevisiae deletion strains, locus YLR258W, strain gsy2, active compounds read low 0.988 | S. cerevisiae deletion strains, locus YLR262C, strain YPT6 (second series), active compounds read low 0.993 | S. cerevisiae deletion strains, locus YLR262C, strain YPT6, active compounds read low 0.988 | S. cerevisiae deletion strains, locus YLR268W, strain sec22, active compounds read low 1.01 | S. cerevisiae deletion strains, locus YLR320W, strain mms22, active compounds read low 0.974 | S. cerevisiae deletion strains, locus YLR330W, strain CHS5, active compounds read low 0.997 | S. cerevisiae deletion strains, locus YLR342W, strain FKS1 (second series), active compounds read low 1.03 | S. cerevisiae deletion strains, locus YLR342W, strain FKS1, active compounds read low 0.982 | S. cerevisiae deletion strains, locus YLR357W, strain rsc2, active compounds read low 0.954 | S. cerevisiae deletion strains, locus YLR370C, strain arc18, active compounds read low 0.988 | S. cerevisiae deletion strains, locus YLR371W, strain rom2, active compounds read low 0.994 | S. cerevisiae deletion strains, locus YLR384C, strain iki3, active compounds read low 0.99 | S. cerevisiae deletion strains, locus YLR418C, strain cdc73, active compounds read low 0.973 | S. cerevisiae deletion strains, locus YML016C, strain PPZ1, active compounds read low 1.03 | S. cerevisiae deletion strains, locus YML032C, strain rad52, active compounds read low 0.976 | S. cerevisiae deletion strains, locus YML120C, strain ndi1, active compounds read low 0.983 | S. cerevisiae deletion strains, locus YML124C, strain tub3, active compounds read low 0.998 | S. cerevisiae deletion strains, locus YMR058W, strain fet3, active compounds read low 0.983 | S. cerevisiae deletion strains, locus YMR078C, strain ctf18, active compounds read low 0.991 | S. cerevisiae deletion strains, locus YMR125W, strain sto1, active compounds read low 0.993 | S. cerevisiae deletion strains, locus YMR129W, active compounds read low 0.976 | S. cerevisiae deletion strains, locus YMR205C, strain PFK2, active compounds read low 0.926 | S. cerevisiae deletion strains, locus YMR223W, strain ubp8, active compounds read low 0.971 | S. cerevisiae deletion strains, locus YMR231W, strain pep5, active compounds read low 0.986 | S. cerevisiae deletion strains, locus YMR263W, strain SAP30, active compounds read low 1 | S. cerevisiae deletion strains, locus YMR307W, strain GAS1, active compounds read low 0.922 | S. cerevisiae deletion strains, locus YNL067W, strain RPL9B, active compounds read low 1.01 | S. cerevisiae deletion strains, locus YNL071W, strain lat1, active compounds read low 0.991 | S. cerevisiae deletion strains, locus YNL128W, strain TEP1, active compounds read low 1.01 | S. cerevisiae deletion strains, locus YNL153C, strain GIM3, active compounds read low 0.999 | S. cerevisiae deletion strains, locus YNL209W, strain ssb2, active compounds read low 0.99 | S. cerevisiae deletion strains, locus YNL233W, strain BNI4, active compounds read low 1 | S. cerevisiae deletion strains, locus YNL248C, strain rpa49, active compounds read low 0.995 | S. cerevisiae deletion strains, locus YNL250W, strain rad50, active compounds read low 0.981 | S. cerevisiae deletion strains, locus YNL271C, strain bni1, active compounds read low 1 | S. cerevisiae deletion strains, locus YNL298W, strain CLA4, active compounds read low 0.976 | S. cerevisiae deletion strains, locus YNL307C, strain MCK1, active compounds read low 0.99 | S. cerevisiae deletion strains, locus YNL322C, strain KRE1 (second series), active compounds read low 0.978 | S. cerevisiae deletion strains, locus YNL322C, strain KRE1, active compounds read low 0.997 | S. cerevisiae deletion strains, locus YNR049C, strain mso1, active compounds read low 0.981 | S. cerevisiae deletion strains, locus YNR052C, strain pop2, active compounds read low 0.995 | S. cerevisiae deletion strains, locus YOL006C, strain TOP1, active compounds read low 1.03 | S. cerevisiae deletion strains, locus YOL012C, strain htz1 0.932 | S. cerevisiae deletion strains, locus YOL147C, strain pex11, active compounds read low 0.99 | S. cerevisiae deletion strains, locus YOR001W, strain rrp6, active compounds read low 1.01 | S. cerevisiae deletion strains, locus YOR061W, strain CKA2, active compounds read low 1.02 | S. cerevisiae deletion strains, locus YOR069W, strain VPS5, active compounds read low 1.02 | S. cerevisiae deletion strains, locus YOR070C, strain gyp1, active compounds read low 0.987 | S. cerevisiae deletion strains, locus YOR080W, strain dia2, active compounds read low 0.977 | S. cerevisiae deletion strains, locus YOR083W, strain WHI5, active compounds read low 1.01 | S. cerevisiae deletion strains, locus YOR106W, strain vam3, active compounds read low 0.999 | S. cerevisiae deletion strains, locus YOR136W, strain idh2, active compounds read low 0.981 | S. cerevisiae deletion strains, locus YOR144C, strain elg1, active compounds read low 1 | S. cerevisiae deletion strains, locus YOR184W, strain ser1, active compounds read low 0.979 | S. cerevisiae deletion strains, locus YOR265W, strain rbl2, active compounds read low 0.997 | S. cerevisiae deletion strains, locus YOR270C, strain vph1, active compounds read low 0.948 | S. cerevisiae deletion strains, locus YOR290C, strain snf2, active compounds read low 0.947 | S. cerevisiae deletion strains, locus YOR316C, strain cot1, active compounds read low 0.994 | S. cerevisiae deletion strains, locus YPL051W, strain arl3, active compounds read low 1.02 | S. cerevisiae deletion strains, locus YPL055C, strain LGE1, active compounds read low 1.02 | S. cerevisiae deletion strains, locus YPL078C, strain atp4, active compounds read low 0.989 | S. cerevisiae deletion strains, locus YPL106C, strain sse1, active compounds read low 0.985 | S. cerevisiae deletion strains, locus YPL240C, strain hsp82, active compounds read low 0.961 | S. cerevisiae deletion strains, locus YPL241C, strain CIN2, active compounds read low 0.972 | S. cerevisiae deletion strains, locus YPR119W, strain clb2, active compounds read low 0.993 | S. cerevisiae deletion strains, locus YPR141C, strain kar3, active compounds read low 0.986 | S. cerevisiae deletion strains, locus YPR163C, strain tif3, active compounds read low 0.998 | S. cerevisiae deletion strains, locus YPR167C, strain met16, active compounds read low 1 | S. cerevisiae deletion strains, strain wtn01, active compounds read low 1.01 | S. cerevisiae strains, strain wild type, active compounds read low 1.04
